In PubChem BioAssay (NCI):
About 83,000 compounds went through this panel and 20% of them were active in at least one assay; those are over-represented in the sample as a whole.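 Method: cells in 96-well plates; compound added at one concentration; 48 h incubation; percent growth measured; values under 10 scored active.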 The source made the active and inactive calls.

What was measured:
Experiment in all cases: NCI-60 one-dose screen, 48 h (100 = growth as untreated, 0 = no growth, -100 = all killed)
Settings in all cases: 10 µM
SK-MEL-2 melanoma = tested on: SK-MEL-2 melanoma
EKVX NSCLC = tested on: EKVX NSCLC
SN12C renal = tested on: SN12C renal
UO-31 renal = tested on: UO-31 renal
TK-10 renal = tested on: TK-10 renal
ACHN renal = tested on: ACHN renal
CAKI-1 renal = tested on: CAKI-1 renal
A498 renal = tested on: A498 renal
MOLT-4 leukemia = tested on: MOLT-4 leukemia
SR leukemia = tested on: SR leukemia
RPMI-8226 leukemia = tested on: RPMI-8226 leukemia
OVCAR-8 ovarian = tested on: OVCAR-8 ovarian
OVCAR-5 ovarian = tested on: OVCAR-5 ovarian
OVCAR-4 ovarian = tested on: OVCAR-4 ovarian
SK-OV-3 ovarian = tested on: SK-OV-3 ovarian
IGROV1 ovarian = tested on: IGROV1 ovarian
OVCAR-3 ovarian = tested on: OVCAR-3 ovarian
HS 578T breast = tested on: HS 578T breast
NCI/ADR-RES ovarian = tested on: NCI/ADR-RES ovarian
CCRF-CEM leukemia = tested on: CCRF-CEM leukemia

Measured: growth

Cc1cc(CSc2ccccc2C(=O)N2CC=C(c3ccccc3)CC2)on1
inactive: SK-MEL-2 melanoma 94.1% | EKVX NSCLC 90.7% | SN12C renal 105% | UO-31 renal 88.1% | TK-10 renal 96.9% | ACHN renal 91.6% | CAKI-1 renal 86.3% | A498 renal 98.4% | MOLT-4 leukemia 91.6% | SR leukemia 85.3% | RPMI-8226 leukemia 84.9% | OVCAR-8 ovarian 111% | OVCAR-5 ovarian 87.3% | OVCAR-4 ovarian 89.2% | SK-OV-3 ovarian 107% | IGROV1 ovarian 92.2% | OVCAR-3 ovarian 107% | HS 578T breast 100% | NCI/ADR-RES ovarian 90.7%

CCN(CC)CCN1c2nc3ccccc3cc2Sc2cc3ccccc3nc21
inactive: SN12C renal 27% | TK-10 renal 82% | ACHN renal 24.9% | A498 renal 25.7% | OVCAR-5 ovarian 13.6% | OVCAR-4 ovarian 15.8% | SK-OV-3 ovarian 46% | OVCAR-3 ovarian 27.1% | HS 578T breast 12.4%
active: SK-MEL-2 melanoma -35.9% | EKVX NSCLC -3.38% | UO-31 renal -64.1% | CAKI-1 renal 8.6% | MOLT-4 leukemia -47.8% | SR leukemia -53% | RPMI-8226 leukemia -15.9% | OVCAR-8 ovarian 7.3% | NCI/ADR-RES ovarian 4.85%

COc1cc(-c2nc3ccccc3o2)cc(CN2CCCCC2)c1O
inactive: SK-MEL-2 melanoma 89.3% | EKVX NSCLC 66.5% | SN12C renal 62.1% | UO-31 renal 43.9% | TK-10 renal 129% | ACHN renal 64.8% | CAKI-1 renal 85.2% | A498 renal 55.2% | MOLT-4 leukemia 48.8% | SR leukemia 31.7% | RPMI-8226 leukemia 45.1% | OVCAR-8 ovarian 71.1% | OVCAR-5 ovarian 110% | SK-OV-3 ovarian 118% | IGROV1 ovarian 82.1% | OVCAR-3 ovarian 59% | HS 578T breast 60.3% | NCI/ADR-RES ovarian 79.7%

COc1cc2ncnc(NC3CCC(O)CC3)c2cc1OC (centres undefined)
inactive: SK-MEL-2 melanoma 97.1% | EKVX NSCLC 80.8% | SN12C renal 106% | UO-31 renal 76.2% | TK-10 renal 90% | ACHN renal 94.9% | CAKI-1 renal 88.5% | A498 renal 93.7% | MOLT-4 leukemia 62.8% | SR leukemia 77.4% | RPMI-8226 leukemia 104% | OVCAR-8 ovarian 97.4% | OVCAR-5 ovarian 92.1% | OVCAR-4 ovarian 103% | SK-OV-3 ovarian 109% | IGROV1 ovarian 97.1% | OVCAR-3 ovarian 111% | HS 578T breast 95.5% | NCI/ADR-RES ovarian 100%

CNC(=O)c1cc(Oc2ccc3c(c2)sc2nc(-c4ccc(N)cc4)cn23)ccn1
inactive: SK-MEL-2 melanoma 35.8% | EKVX NSCLC 40.9% | SN12C renal 29.4% | UO-31 renal 43.8% | TK-10 renal 57.4% | ACHN renal 29.1% | CAKI-1 renal 43.9% | A498 renal 26.7% | MOLT-4 leukemia 15% | SR leukemia 28.3% | RPMI-8226 leukemia 40.5% | OVCAR-8 ovarian 10.9% | OVCAR-5 ovarian 64.2% | OVCAR-4 ovarian 59.7% | SK-OV-3 ovarian 21.2% | IGROV1 ovarian 31.6% | HS 578T breast 54.9% | NCI/ADR-RES ovarian 11.2%

CNC(=O)c1cc(Oc2ccc3c(c2)sc2nc(-c4ccc(NC(=O)Nc5ccc(Cl)c(C(F)(F)F)c5)cc4)cn23)ccn1
inactive: SK-MEL-2 melanoma 75.4% | EKVX NSCLC 77.3% | SN12C renal 87.3% | UO-31 renal 73.9% | TK-10 renal 81% | ACHN renal 82.8% | CAKI-1 renal 80.6% | A498 renal 83% | MOLT-4 leukemia 64.2% | SR leukemia 55.5% | RPMI-8226 leukemia 76.1% | OVCAR-8 ovarian 104% | OVCAR-5 ovarian 93.4% | OVCAR-4 ovarian 80.3% | SK-OV-3 ovarian 93.1% | IGROV1 ovarian 78% | HS 578T breast 71.7% | NCI/ADR-RES ovarian 89.9%

C#CCOc1c(OC)cc(C(=O)/C(C)=C/c2cccc(N=[N+]=[N-])c2)cc1OC
active: OVCAR-3 ovarian -0.611%
inactive: SK-MEL-2 melanoma 27.5% | EKVX NSCLC 46% | SN12C renal 41.8% | UO-31 renal 50.9% | TK-10 renal 60.8% | ACHN renal 32.4% | CAKI-1 renal 42.9% | A498 renal 23.4% | MOLT-4 leukemia 21.8% | SR leukemia 28.7% | RPMI-8226 leukemia 43.7% | OVCAR-8 ovarian 28.6% | OVCAR-5 ovarian 42.9% | OVCAR-4 ovarian 55.9% | SK-OV-3 ovarian 32.1% | IGROV1 ovarian 33.2% | HS 578T breast 46% | NCI/ADR-RES ovarian 13.6%

CCCc1cn(CC(=O)Nc2nc3ccccc3s2)nn1
inactive: SK-MEL-2 melanoma 105% | EKVX NSCLC 101% | SN12C renal 98.5% | UO-31 renal 65.9% | TK-10 renal 103% | ACHN renal 101% | CAKI-1 renal 87.6% | A498 renal 129% | MOLT-4 leukemia 110% | SR leukemia 110% | RPMI-8226 leukemia 112% | OVCAR-8 ovarian 100% | OVCAR-5 ovarian 98.6% | OVCAR-4 ovarian 109% | SK-OV-3 ovarian 110% | IGROV1 ovarian 97.3% | OVCAR-3 ovarian 107% | HS 578T breast 101%

O=C(O)c1ccc(-n2cc(CNc3ccc(Cl)cc3)c(-c3ccccc3)n2)cc1
inactive: SK-MEL-2 melanoma 78.5% | EKVX NSCLC 78.1% | SN12C renal 94.9% | UO-31 renal 82.4% | TK-10 renal 91.7% | ACHN renal 79.5% | CAKI-1 renal 88.8% | A498 renal 91.4% | MOLT-4 leukemia 82.4% | SR leukemia 69.1% | RPMI-8226 leukemia 89.1% | OVCAR-8 ovarian 98.9% | OVCAR-5 ovarian 103% | OVCAR-4 ovarian 88.3% | SK-OV-3 ovarian 107% | IGROV1 ovarian 92.1% | OVCAR-3 ovarian 98.6% | HS 578T breast 85% | NCI/ADR-RES ovarian 91.6%

CCN1C(=O)CC(SC2CC(=O)N(CC)C2=O)C1=O (centres undefined)
inactive: SK-MEL-2 melanoma 93.6% | EKVX NSCLC 95.9% | SN12C renal 98.6% | UO-31 renal 80.2% | TK-10 renal 89.4% | ACHN renal 106% | CAKI-1 renal 95.1% | A498 renal 74.9% | CCRF-CEM leukemia 94.1% | MOLT-4 leukemia 72% | OVCAR-8 ovarian 109% | OVCAR-5 ovarian 106% | OVCAR-4 ovarian 102% | SK-OV-3 ovarian 103% | IGROV1 ovarian 107% | OVCAR-3 ovarian 107% | NCI/ADR-RES ovarian 98.7%

COc1ccc(/C=C/C(=O)C(=O)/C=C/c2ccc(OC)c(OC)c2)cc1OC
inactive: SK-MEL-2 melanoma 96.6% | EKVX NSCLC 62.6% | TK-10 renal 68.6% | CAKI-1 renal 84.3% | A498 renal 72.9% | MOLT-4 leukemia 23.4% | OVCAR-8 ovarian 19.5% | OVCAR-5 ovarian 60.5% | OVCAR-4 ovarian 61.9% | SK-OV-3 ovarian 97.8% | IGROV1 ovarian 10.1% | HS 578T breast 31.5% | NCI/ADR-RES ovarian 71.7%
active: SN12C renal 2.82% | UO-31 renal 0.571% | ACHN renal -0.679% | SR leukemia 4.78% | RPMI-8226 leukemia 3.5% | OVCAR-3 ovarian 3.9%

Cc1n[nH]c(C)c1N=Nc1cccc2c1C(=O)c1ccccc1C2=O
inactive: SK-MEL-2 melanoma 105% | EKVX NSCLC 61.8% | SN12C renal 91.6% | UO-31 renal 66.4% | TK-10 renal 97.8% | ACHN renal 80% | CAKI-1 renal 73.6% | A498 renal 55.2% | MOLT-4 leukemia 84.5% | SR leukemia 91.4% | RPMI-8226 leukemia 104% | OVCAR-8 ovarian 91.3% | OVCAR-5 ovarian 91.8% | OVCAR-4 ovarian 89.5% | SK-OV-3 ovarian 93.6% | IGROV1 ovarian 84.1% | OVCAR-3 ovarian 106% | HS 578T breast 96.7% | NCI/ADR-RES ovarian 89.1%

CC(C)(C)c1ccc(S(=O)(=O)Oc2ccc(NC(=O)C3CCCCC3)cc2)cc1
inactive: SK-MEL-2 melanoma 31.6% | EKVX NSCLC 23.8% | SN12C renal 60.2% | UO-31 renal 38% | TK-10 renal 57.8% | ACHN renal 25.7% | CAKI-1 renal 58.3% | A498 renal 90% | MOLT-4 leukemia 33.5% | SR leukemia 42.6% | RPMI-8226 leukemia 13.6% | OVCAR-8 ovarian 51% | OVCAR-5 ovarian 85.1% | OVCAR-4 ovarian 47.5% | IGROV1 ovarian 76.3% | HS 578T breast 81.4% | NCI/ADR-RES ovarian 29.8%

CC(=O)N[C@H](C(=O)N[C@@H](CCCNC(=N)N)C(=O)N[C@@H](CCCCN)C(=O)N[C@@H](CCCNC(=N)N)C(=O)N[C@]1(C)CCCCCC/C=C\CCC[C@@](C)(C(=O)N[C@@H](CCCNC(=N)N)C(=O)N[C@@H](CCC(=O)O)C(=O)N[C@@H](CC(C)C)C(=O)N[C@H](C(=O)N[C@@H](CCC(=O)O)C(N)=O)C(C)C)NC(=O)[C@H](CCC(N)=O)NC(=O)[C@H](CC(C)C)NC(=O)[C@H](CC(C)C)NC(=O)[C@H](CCCNC(=N)N)NC(=O)[C@H](CCCNC(=N)N)NC(=O)[C@H](CC(C)C)NC1=O)C(C)C
inactive: SK-MEL-2 melanoma 53.5% | UO-31 renal 50.1% | CAKI-1 renal 16.1% | MOLT-4 leukemia 34.6% | SR leukemia 15.4% | RPMI-8226 leukemia 20.9% | OVCAR-5 ovarian 38.3% | OVCAR-4 ovarian 39.6% | SK-OV-3 ovarian 53.1% | IGROV1 ovarian 58.8%
active: EKVX NSCLC -22.3% | SN12C renal -41.3% | TK-10 renal -43% | ACHN renal 9.21% | A498 renal 1.28% | OVCAR-8 ovarian -15.5% | OVCAR-3 ovarian -38.9% | HS 578T breast -33.9% | NCI/ADR-RES ovarian 7.03%

Cc1c[nH]c(=O)n(Cc2nnc(CCC(=O)c3nc4ccccc4[nH]3)o2)c1=O
inactive: SK-MEL-2 melanoma 25.2% | EKVX NSCLC 54.9% | SN12C renal 30.2% | UO-31 renal 44.2% | TK-10 renal 64.1% | ACHN renal 61.1% | CAKI-1 renal 63.5% | A498 renal 11.5% | RPMI-8226 leukemia 17.2% | OVCAR-8 ovarian 21% | OVCAR-5 ovarian 13.8% | IGROV1 ovarian 47.8% | HS 578T breast 10.2% | NCI/ADR-RES ovarian 90.7%
active: MOLT-4 leukemia 9.42% | SR leukemia 4.57% | SK-OV-3 ovarian -7.95% | OVCAR-3 ovarian -14.8%

COc1ccc(C(c2ccc(OCCN(C)C)cc2)c2cc3ccccc3c3ccccc23)cc1 (centres undefined)
active: MOLT-4 leukemia 5.83% | SR leukemia -30.6%
inactive: SK-MEL-2 melanoma 86.4% | EKVX NSCLC 56.6% | SN12C renal 64.4% | UO-31 renal 72.2% | TK-10 renal 88% | ACHN renal 21.6% | CAKI-1 renal 76.5% | A498 renal 101% | RPMI-8226 leukemia 13.2% | OVCAR-8 ovarian 70.2% | OVCAR-5 ovarian 79.3% | OVCAR-4 ovarian 77.9% | SK-OV-3 ovarian 106% | IGROV1 ovarian 61.7% | OVCAR-3 ovarian 62.6% | HS 578T breast 75.1% | NCI/ADR-RES ovarian 68.1%
